Experimental data as given in PubChem BioAssay (Tox21).
Results filed as inconclusive are left out. Where a call stands in place of a potency, no number is given. Active and inactive are the calls of the source. Unless noted, calls follow the shape of the dose curve; as a rule, active = well fitted curve in the direction sought with a large enough effect in the repeat runs; inconclusive = weak or mixed curves; inactive = no such curve, though single readings can be large; an effect the other way counts as inactive or inconclusive.

Legend:
[1] = qHTS RealTime-Glo MT Cell Viability Assay in HEK293 cells - 0 hour (AID 1224880); also: top concentration of the series differs between compounds; nearly all actives have a fitted effect of over 45% in size
In short: (§1)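 Cells were seeded together with NanoLuc luciferase and a prosubstrate that viable cells reduce to a luciferase substrate. After a 5 h incubation at 37 C/5% CO2, compounds were added and luminescence was measured repeatedly during 40 h of treatment.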

[2] = A CellTox Green Cytotoxicity Assay to monitor cytotoxicity in HEK293 cells - 32 hour (AID 1224881); also: nearly all actives have a fitted effect of over 40% in size
In short: (§2)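 Nonlytic real-time cytotoxicity: HEK293 + CellTox Green reagent plated, 5 h preincubation, pintool compound addition (23 nL in DMSO), 37 C for 40 h, fluorescence measured at successive time points.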

[3] = A CellTox Green Cytotoxicity Assay to monitor cytotoxicity in HepG2 cells - 0 hour (AID 1224882); also: nearly all actives have a fitted effect of over 35% in size
In short: (§3)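 Read-out is fluorescence of a cyanine dye excluded from live cells that stains DNA of dead HepG2 cells, with signal proportional to cytotoxicity. Plates were read at 0, 8, 16, 24, 32 and 40 h after compound addition.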

[4] = A CellTox Green Cytotoxicity Assay to monitor cytotoxicity in HepG2 cells - 32 hour (AID 1224883); also: nearly all actives have a fitted effect of over 50% in size
In short: as §3

[5] = A CellTox Green Cytotoxicity Assay to monitor cytotoxicity in HEK293 cells - 8 hour (AID 1224884); also: nearly all actives have a fitted effect of over 35% in size
In short: as §2

[6] = qHTS RealTime-Glo MT Cell Viability Assay in HepG2 cells - 16 hour (AID 1224885); also: nearly all actives have a fitted effect of over 50% in size
In short: (§4)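 qHTS, HepG2, 600 cells/well, RealTime-Glo (NanoLuc + prosubstrate) added with cells; 5 h preincubation; DMSO compound addition; 37 C; luminescence at 0/8/16/24/32/40 h.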

[7] = qHTS RealTime-Glo MT Cell Viability Assay in HEK293 cells - 24 hour (AID 1224886); also: top concentration of the series differs between compounds; nearly all actives have a fitted effect of over 50% in size
In short: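 Assay medium contained NanoLuc luciferase plus cell-permeant prosubstrate, added with HEK293 cells at 600 cells/well. After 5 h at 37 C/5% CO2 compounds were added; plates stayed at 37 C for 40 h with serial luminescence reads.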

[8] = qHTS RealTime-Glo MT Cell Viability Assay in HEK293 cells - 8 hour (AID 1224887); also: top concentration of the series differs between compounds; nearly all actives have a fitted effect of over 50% in size
In short: as §1

[9] = A CellTox Green Cytotoxicity Assay to monitor cytotoxicity in HEK293 cells - 16 hour (AID 1224888); also: nearly all actives have a fitted effect of over 35% in size
In short: as §2

[10] = A CellTox Green Cytotoxicity Assay to monitor cytotoxicity in HepG2 cells - 8 hour (AID 1224890); also: nearly all actives have a fitted effect of over 45% in size
In short: as §3

[11] = qHTS assay to identify small molecule antagonists of the estrogen receptor alpha (ER-alpha) signaling pathway using the BG1 cell line in the presence of 0.1 nM 17-beta-estradiol - cell viability counter screen (AID 1259241); also: nearly all actives have a fitted effect of over 40% in size
In short: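 CellTiter-Fluor read (30 min, 37C) on ER-alpha/ERE-luc VM7Luc4E2 cells; 22 hr compound treatment; agonist 0.1 nM E2 final; same-well multiplex.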

[12] = qHTS assay to identify small molecule antagonists of the androgen receptor (AR) signaling pathway using the MDA cell line in the presence of 0.5 nM R1881 - cell viability counter screen (AID 1259242); also: nearly all actives have a fitted effect of over 45% in size
In short: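 Counter screen for cytotoxicity run in the same wells as the AR antagonist reporter screen: MDA-kb2 cells were treated 16 hr with test compounds and 0.5 nM R1881, then live-cell protease activity was measured by fluorescence.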

[13] = qHTS assay to identify small molecule phospholipidosis (PLD) inducers (AID 1259344; active = well fitted curve in the direction sought with a large enough effect; an effect the other way counts as inactive or inconclusive)
In short: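 Quantitative HTS in HepG2: compound plus LipidTOX Red dye for 24 h, paraformaldehyde fixation with Hoechst 33342, widefield high-content imaging; amiodarone as positive and DMSO as negative control.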

[14] = qHTS assay to identify small molecule HDAC inhibitors (AID 1259364); also: nearly all actives have a fitted effect of over 45% in size; also: potency is read from the fitted curve at half-maximal effect
In short: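 Luminescence from a cell-permeant luminogenic class I/II HDAC substrate reports endogenous deacetylase activity in intact HCT-116 cells treated with compounds for 2 h.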

[15] = qHTS assay to identify small molecule HDAC inhibitors - cell viability counter screen (AID 1259365)
In short: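 To flag cytotoxic hits, 1,500 wild-type HCT-116 cells per well, plated the day before, receive test compounds for 2hr at 37 C before CellTiter-Glo reagent and a luminescence read.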

[16] = qHTS assay to identify small molecule agonists of the sonic hedgehog signaling (Shh) pathway - cell viability counter screen (AID 1259366); also: nearly all actives have a fitted effect of over 50% in size
In short: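 Fluorescence from CellTiter-Fluor reports live cells in this counter screen. NIH/3T3-derived Gli1-Luc reporter cells receive test compounds for 24hr at 37C; reagent goes in at 23hr.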

[17] = qHTS assay to identify small molecule antagonists of the sonic hedgehog signaling (Shh) pathway - cell viability counter screen (AID 1259367); also: nearly all actives have a fitted effect of over 55% in size
In short: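 Seed 3T3 Gli1-Luc cells at 2,000 per well; incubate 4 hr; add compound in DMSO, then conditioned medium; incubate at 37C with 5% CO2; add CellTiter-Fluor after 23 hr; read fluorescence 1 hr later.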

[18] = molecular target: Estrogen receptor (Homo sapiens) (UniProt P03372); experiment: qHTS assay to identify small molecule antagonists of the estrogen receptor alpha (ER-alpha) signaling pathway using the BG1 cell line in the presence of 0.1 nM 17-beta-estradiol (AID 1259244); also: nearly all actives have a fitted effect of over 50% in size
Estrogen receptor (Homo sapiens), sequence (P03372 whole entry, looked up): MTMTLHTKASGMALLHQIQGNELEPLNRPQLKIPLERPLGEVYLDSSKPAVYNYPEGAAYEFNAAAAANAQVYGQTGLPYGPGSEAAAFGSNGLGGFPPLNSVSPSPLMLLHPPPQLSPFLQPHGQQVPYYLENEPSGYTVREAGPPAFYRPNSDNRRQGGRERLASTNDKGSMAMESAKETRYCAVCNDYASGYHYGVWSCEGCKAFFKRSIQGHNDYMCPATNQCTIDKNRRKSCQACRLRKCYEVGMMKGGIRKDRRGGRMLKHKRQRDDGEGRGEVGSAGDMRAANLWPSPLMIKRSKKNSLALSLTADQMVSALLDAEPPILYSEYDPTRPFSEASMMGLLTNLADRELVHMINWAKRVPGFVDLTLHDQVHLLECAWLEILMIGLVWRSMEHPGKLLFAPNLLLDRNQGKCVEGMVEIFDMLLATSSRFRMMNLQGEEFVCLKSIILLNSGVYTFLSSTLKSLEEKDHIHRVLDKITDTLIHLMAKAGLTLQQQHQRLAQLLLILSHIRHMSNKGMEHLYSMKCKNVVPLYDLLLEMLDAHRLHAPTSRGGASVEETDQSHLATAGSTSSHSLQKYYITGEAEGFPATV
In short: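 Cells: VM7Luc4E2, endogenous ER-alpha, 4x ERE-luc stable. Pre-culture 5 d, phenol red-free, charcoal-stripped FBS. Plated 24 h, compound + E2 0.1 nM final, 22 h 37C/5% CO2. Readout ONE-Glo luminescence.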

[19] = qHTS RealTime-Glo MT Cell Viability Assay in HepG2 cells - 0 hour (AID 1224889); also: nearly all actives have a fitted effect of over 50% in size
In short: as §4

[20] = molecular target: Androgen receptor (Homo sapiens) (UniProt P10275); experiment: qHTS assay to identify small molecule antagonists of the androgen receptor (AR) signaling pathway using the MDA cell line in the presence of 0.5 nM R1881 (AID 1259243); also: nearly all actives have a fitted effect of over 50% in size
Androgen receptor (Homo sapiens), sequence (P10275 whole entry, looked up): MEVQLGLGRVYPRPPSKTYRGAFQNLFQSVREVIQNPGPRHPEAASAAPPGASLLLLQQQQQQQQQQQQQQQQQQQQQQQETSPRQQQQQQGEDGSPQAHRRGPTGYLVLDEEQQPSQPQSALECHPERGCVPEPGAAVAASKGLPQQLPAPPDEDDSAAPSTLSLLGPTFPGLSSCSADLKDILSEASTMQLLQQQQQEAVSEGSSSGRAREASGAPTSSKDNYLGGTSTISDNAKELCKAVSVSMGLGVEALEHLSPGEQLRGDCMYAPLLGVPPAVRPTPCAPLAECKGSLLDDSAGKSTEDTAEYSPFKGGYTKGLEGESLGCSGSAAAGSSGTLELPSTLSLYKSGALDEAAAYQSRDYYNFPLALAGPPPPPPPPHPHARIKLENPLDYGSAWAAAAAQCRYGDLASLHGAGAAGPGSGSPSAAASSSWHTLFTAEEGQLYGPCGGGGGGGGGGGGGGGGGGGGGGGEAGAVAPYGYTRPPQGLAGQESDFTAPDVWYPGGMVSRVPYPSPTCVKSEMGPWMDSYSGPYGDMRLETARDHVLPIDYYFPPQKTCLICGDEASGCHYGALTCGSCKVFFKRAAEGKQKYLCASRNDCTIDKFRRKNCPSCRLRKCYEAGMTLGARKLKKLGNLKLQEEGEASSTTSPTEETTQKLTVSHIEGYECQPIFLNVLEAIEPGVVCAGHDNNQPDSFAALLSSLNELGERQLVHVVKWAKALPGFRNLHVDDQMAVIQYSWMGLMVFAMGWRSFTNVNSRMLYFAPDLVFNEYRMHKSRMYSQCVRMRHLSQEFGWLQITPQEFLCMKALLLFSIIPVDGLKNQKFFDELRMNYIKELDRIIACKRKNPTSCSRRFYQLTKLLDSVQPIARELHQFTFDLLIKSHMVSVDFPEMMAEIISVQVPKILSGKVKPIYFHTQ
In short: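 Luciferase luminescence is the read-out: compounds are tested for suppressing 0.5 nM R1881-driven MMTV reporter activity in MDA-kb2 cells after 16 hr at 37C.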

| Compound | outcome [1] | Potency [2] | outcome [3] | Potency [4] | outcome [5] | Potency [6] | Potency [7] | Potency [8] | Potency [9] | outcome [10] | Potency [11] | Potency [12] | outcome [13] | Potency [14] | outcome [15] | Potency [16] | Potency [17] | Potency [18] | Potency [19] | Potency [20] |
| --- | --- | --- | --- | --- | --- | --- | --- | --- | --- | --- | --- | --- | --- | --- | --- | --- | --- | --- | --- | --- |
| CN1C(=O)CC[C@H]1c1cccnc1 | inactive | inactive | inactive | inactive | inactive | inactive | inactive | inactive | inactive | inactive | inactive | inactive | inactive | inactive | inactive | inactive | inactive | – | – | – |
| C=CC(C)CCCC(C)(C)O (configuration not stated) | inactive | inactive | inactive | inactive | inactive | inactive | inactive | inactive | inactive | inactive | inactive | inactive | – | inactive | inactive | inactive | inactive | inactive | – | – |
| COC(=O)CCCC(=O)OC | inactive | inactive | inactive | inactive | inactive | inactive | inactive | inactive | inactive | inactive | inactive | inactive | – | inactive | inactive | – | inactive | – | inactive | – |
| CC1(C)S[C@@H]2[C@H](NC(=O)COc3ccccc3)C(=O)N2[C@H]1C(=O)O | inactive | inactive | inactive | inactive | inactive | inactive | inactive | inactive | inactive | inactive | inactive | inactive | – | inactive | inactive | – | inactive | inactive | inactive | – |
| CCOC(=O)n1ccn(C)c1=S | inactive | inactive | inactive | inactive | inactive | inactive | inactive | inactive | inactive | – | inactive | inactive | inactive | inactive | inactive | inactive | inactive | inactive | – | – |
| CCCCOC(=O)c1ccc(N)cc1 | inactive | inactive | inactive | inactive | inactive | inactive | inactive | inactive | inactive | – | inactive | inactive | inactive | inactive | inactive | inactive | inactive | inactive | – | – |
| O=C1c2ccccc2CCc2ccccc21 | inactive | inactive | inactive | inactive | inactive | inactive | inactive | inactive | inactive | – | inactive | inactive | – | 27.9 µM (active) | inactive | inactive | inactive | – | inactive | – |
| CCCCCCO | inactive | inactive | inactive | inactive | inactive | inactive | inactive | inactive | inactive | inactive | inactive | inactive | – | inactive | inactive | inactive | inactive | inactive | inactive | – |
| CC1(C)NC(=O)NC1=O | inactive | inactive | inactive | inactive | inactive | inactive | inactive | inactive | inactive | inactive | inactive | inactive | – | inactive | inactive | inactive | inactive | inactive | inactive | – |
| OCc1ccccc1 | inactive | inactive | inactive | inactive | inactive | inactive | inactive | inactive | inactive | inactive | inactive | inactive | inactive | inactive | inactive | inactive | inactive | inactive | – | inactive |
| CCCCCCC=O | inactive | inactive | inactive | inactive | inactive | inactive | inactive | inactive | inactive | inactive | inactive | inactive | – | inactive | inactive | – | inactive | inactive | – | – |
| COc1cc(OC)c(C(=O)CCCN2CCCC2)c(OC)c1 | inactive | inactive | inactive | inactive | inactive | inactive | inactive | inactive | inactive | inactive | inactive | inactive | inactive | inactive | inactive | inactive | inactive | – | inactive | inactive |
| C[Si]1(C)O[Si](C)(C)O[Si](C)(C)O[Si](C)(C)O1 | inactive | inactive | inactive | inactive | inactive | inactive | inactive | inactive | inactive | – | inactive | inactive | – | inactive | inactive | – | inactive | inactive | inactive | – |
| CC(=O)OCc1ccccc1 | inactive | inactive | inactive | inactive | inactive | inactive | inactive | inactive | inactive | inactive | inactive | inactive | – | inactive | inactive | inactive | inactive | inactive | – | inactive |
| Nc1ccc(Cl)c(N)c1 | inactive | inactive | inactive | inactive | inactive | inactive | inactive | inactive | inactive | – | inactive | inactive | – | inactive | inactive | inactive | inactive | inactive | inactive | – |
| C[C@]12CC[C@@H]3c4ccc(O)cc4CC[C@H]3[C@@H]1C[C@@H](O)[C@@H]2O | inactive | inactive | inactive | inactive | inactive | inactive | inactive | inactive | inactive | inactive | inactive | inactive | inactive | inactive | inactive | inactive | inactive | – | – | – |
| OC1C(O)C(O)C(O)C(O)C1O (configuration not stated) | inactive | inactive | inactive | inactive | inactive | inactive | inactive | inactive | inactive | – | inactive | inactive | inactive | inactive | inactive | – | inactive | inactive | inactive | – |
